Screening data (PubChem BioAssay)
Shown are actives, neighbours in structure and some others; about 3.8% of the full set was active somewhere.
ELG1 repair inh: blocks ELG1-dependent DNA repair in HEK293T cells | Potency, µM (titrated, usually from 46.1 µM), usual class: inhibitors | 330,000 tested, 2.3% active | HEK293T ELG1-luciferase reporter, luminescence, 16 h; DNA damage induced by 5-fluorouridine | AID 504467; note: nearly all actives have a fitted effect of over 55% in size
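DMSO vehicle served as the neutral condition. Each well held 2,000 cells given 5-fluorouridine plus compound; after 16 hr at 37 °C/5% CO2, ONE-Glo was added and luciferase measured 30 min later.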
Nrf2 ARE act: activators of Nrf2 (ARE) signaling; 410,000 tested, 0.31% active; AREc32 ARE-luciferase reporter (MCF7-derived line), luminescence, 24 h; AID 624171; Potency, µM (top dose mostly 46.1 µM), usual class: activators; note: nearly all actives have a fitted effect of over 65% in size
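AREc32 cells carrying an ARE-driven firefly luciferase, 1000 cells/well in OPTI-MEM with 5% FBS, dosed after overnight attachment and incubated 24 hr at 37 deg C. Steady-Glo luminescence read after 30 min at RT.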
Nrf2 inh: inhibitors of Nrf2 signaling; A549 ARE-Fluc reporter, luciferase luminescence, 18-24 h; AID 504444; 360,000 tested, 2.1% active; Potency, µM (highest dose often 46 µM), actives largely listed as inhibitors; note: nearly all actives have a fitted effect of over 60% in size
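Quantitative HTS in A549 cells stably bearing an antioxidant response element-firefly luciferase construct. Inhibition of Nrf2-driven transcription was scored by luminescence after 18-24 h of compound exposure at 37 °C.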
IDH1 R132H inh: blocks human mutant IDH1 R132H enzyme; O75874; IDH1-R132H enzyme, NADPH consumption, diaphorase/resazurin fluorescence; Potency, µM (doses to about 76.6 µM), usual class: inhibitors; 390,000 tested, 0.093% active; AID 602179; note: nearly all actives have a fitted effect of over 65% in size
Target sequence (O75874 whole entry R132H, stated change not applied): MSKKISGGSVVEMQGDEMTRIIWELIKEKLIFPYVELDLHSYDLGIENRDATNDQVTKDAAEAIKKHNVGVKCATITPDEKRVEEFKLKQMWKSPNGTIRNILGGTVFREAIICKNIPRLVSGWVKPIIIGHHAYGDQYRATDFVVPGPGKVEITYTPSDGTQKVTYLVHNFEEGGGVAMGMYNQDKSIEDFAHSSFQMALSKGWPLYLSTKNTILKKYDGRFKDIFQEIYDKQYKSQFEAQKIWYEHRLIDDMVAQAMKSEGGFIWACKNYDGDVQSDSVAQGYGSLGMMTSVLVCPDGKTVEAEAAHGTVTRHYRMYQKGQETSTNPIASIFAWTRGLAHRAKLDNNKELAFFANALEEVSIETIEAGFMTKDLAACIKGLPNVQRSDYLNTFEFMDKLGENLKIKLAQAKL
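IDH1-R132H (0.5 ug/mL dispensed) in pH 7.5 Tris buffer was preincubated 30 min with compound, then given a substrate mix of 0.016 mM NADPH and 2 mM alpha-KG for 80 min at room temperature; remaining NADPH was read by diaphorase/resazurin fluorescence.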
A549 tox: kills or reduces viability of A549 cells in Nrf2 counter-screen; A549 ARE-Fluc cells, CellTiter-Fluor viability, 18-24 h; Potency, µM (titrated, usually from 46 µM), actives largely listed as inhibitors; 390,000 tested, 0.16% active; AID 504648
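Cytotoxicity counterscreen: CellTiter-Fluor fluorescence was measured in A549 ARE_Fluc cells after 18-24 h of compound exposure in a concentration series. The subsequent BugLite luminescent read reports ARE-luciferase activity.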
Of the large screens only hits and unclear results are named; the others gave an inactive call. Calls come from the whole dose curve; as a rule, active = well fitted curve in the direction sought with a large enough effect; inconclusive = small, poorly fitted or top-dose-only effect, or another doubt; inactive = no such curve, though single readings can be large; an effect the other way counts as inactive or inconclusive.

CCS(=O)(=O)N1CCN(c2ccc(C(=O)NC34CC5CC(CC(C5)C3)C4)cc2[N+](=O)[O-])CC1	ELG1 repair inh 23µM
Cn1c(O)c(N=NC(=S)Nc2ccccc2F)c2cc(S(=O)(=O)N3CCOCC3)ccc21	ELG1 repair inh 1.83µM, Nrf2 inh inconclusive
S=c1[nH]cnc2scc(-c3ccc(Br)cc3)c12	ELG1 repair inh inconclusive, Nrf2 inh inconclusive
COc1cc(C(=O)NC(=S)NNC(=O)c2cnccn2)cc(OC)c1OC	ELG1 repair inh inconclusive, Nrf2 inh 4.6µM
CCOC(=O)COc1ccc2c(=O)c(-c3ccc(OC)c(OC)c3)c(C(=O)OCC)oc2c1	none
CCN(C(=O)Cc1ccccc1OC)c1nnc(-c2ccncc2)s1	ELG1 repair inh inconclusive
Oc1c(Cl)cc(Cl)cc1/C=C/c1ccc2cccc(O)c2n1	ELG1 repair inh 23µM, Nrf2 ARE act inconclusive
NC1=NC(=O)/C(=C/c2ccccc2OCC(=O)Nc2ccc(F)cc2)S1	none
COc1ccc(COc2cc(-c3cccc(OC)c3)nc3ccc(NC(=O)c4cccnc4)cc23)cc1	ELG1 repair inh 2.9µM, Nrf2 inh inconclusive
CCCNC(=O)c1cn(CC)c2cc(N3CCN(C(=O)c4ccco4)CC3)c(F)cc2c1=O	ELG1 repair inh 13µM
O=C(NCCc1nc2ccccc2n1CCO)C1CCCCC1	none (no result: ELG1 repair inh, Nrf2 ARE act, IDH1 R132H inh)
Cc1ccc(Nc2nc(C(=O)NCc3ccco3)cs2)cc1	Nrf2 inh 9.2µM (no result: A549 tox)
CCOc1cccc(C2C=C(c3ccc4c(c3)OCO4)NC(c3ccc(Br)cc3)N2)c1O (stereo not given)	none (no result: ELG1 repair inh, Nrf2 ARE act, IDH1 R132H inh)
COCCC1CCCCN1C(=O)c1cccc(OC2CCN(S(C)(=O)=O)CC2)c1 (stereo not given)	none
CN1C(=O)[C@H]2[C@@H](/C=C/c3ccccc3)N3C(=O)CN(Cc4ccccn4)C(=O)[C@@]3(C)[C@H]2C1=O	none
O=C(NCc1cccnc1)C1CCC(c2ccc(Cl)cc2)CC1 (stereo not given)	ELG1 repair inh 9.2µM, Nrf2 inh 23.1µM
COc1ccc(/C=C/C(=O)NC(=S)NNC(=O)c2cc(OC)c(OC)c(OC)c2)cc1OC	ELG1 repair inh inconclusive
C[C@@](Cc1ccccc1)(C(=O)O)N1C(=O)c2ccc(C(=O)O)cc2C1=O	none (no result: ELG1 repair inh, Nrf2 ARE act, IDH1 R132H inh)
COc1ccccc1C1C=C(c2ccccc2)Nc2nnnn21 (stereo not given)	Nrf2 inh inconclusive
Cc1ccc(C(=O)c2c(C)oc3c2C(=O)C(=O)c2ccccc2-3)cc1	ELG1 repair inh inconclusive, Nrf2 inh inconclusive, A549 tox inconclusive
C=CCOC(=O)c1sc(NC(=O)c2ccco2)nc1C	ELG1 repair inh inconclusive, Nrf2 ARE act 5µM, Nrf2 inh inconclusive (no result: A549 tox)
CC(C)(C)OC(=O)N1CCC(c2cc(=O)n3[nH]cc(C(=O)NC4CCCC4)c3n2)CC1	none
COCCCN(C(=O)CCSc1ccc(F)cc1)c1c(N)n(Cc2ccccc2)c(=O)[nH]c1=O	none
COc1cccc(-c2cc(C(=O)Nc3ccc(Br)c(C)c3)[nH]n2)c1	none (no result: ELG1 repair inh)
CCn1cc(CNC(=O)c2ccc(OC3CCN(Cc4ccccn4)CC3)cc2)cn1	Nrf2 inh 11.6µM
O=C(Nc1ccccc1)c1ccc2nc(-c3ccco3)c(-c3ccco3)nc2c1	ELG1 repair inh 9.2µM, Nrf2 inh inconclusive, A549 tox inconclusive
C/C(=N\NC(=O)COc1ccccc1[N+](=O)[O-])c1cccc(NC(=O)c2ccncc2)c1	ELG1 repair inh 9.2µM, Nrf2 inh inconclusive
C=CCNC(=O)c1oc2ccc(S(=O)(=O)N3CCCCC3)cc2c1C	Nrf2 inh inconclusive
O=C(CCNc1ccc(Cc2ccncc2)cc1)c1cccc([N+](=O)[O-])c1	Nrf2 ARE act inconclusive, Nrf2 inh 14.6µM
COc1cccc(N2C(=O)C(CC(=O)Nc3ccc(Cl)cc3)N(Cc3ccc4c(c3)OCO4)C2=O)c1 (stereo not given)	Nrf2 inh inconclusive (no result: ELG1 repair inh)
Cc1cccc(C(=O)Nc2nnc(-c3cccnc3)o2)c1	Nrf2 inh inconclusive
COc1ccc(C(=O)COC(=O)c2cc(S(=O)(=O)N3CCCCC3)ccc2N2CCOCC2)c(OC)c1	ELG1 repair inh inconclusive
COc1ccc(C(=O)C2CCN(C(=S)NCCc3ccc(OC)c(OC)c3)CC2)cc1	ELG1 repair inh 21µM, Nrf2 inh 16µM
CC(=O)c1ccc(NC(=O)c2ccc(-c3nc(CSc4ccc(C)cc4)c(C)o3)cc2)cc1	Nrf2 inh inconclusive (no result: ELG1 repair inh)
O=[S+]([O-])(c1ccc2ncsc2c1)N1CCN([S+](=O)([O-])c2c(F)cccc2F)CC1	none (no result: ELG1 repair inh, Nrf2 ARE act, IDH1 R132H inh)
Cc1ccc(NC(=O)C2CCN(S(=O)(=O)c3ccc4c(c3)NC(=O)C(C)S4)CC2)c(Cl)c1 (stereo not given)	ELG1 repair inh inconclusive, Nrf2 inh 23µM
CCN(CC)C(=O)C1CCN(S(=O)(=O)c2ccc3oc4ccccc4c3c2)CC1	ELG1 repair inh inconclusive, Nrf2 inh 21µM
Cc1cc(C)cc(NC(=O)Cn2cc(S(=O)(=O)NC(C)(C)C)c(S(=O)(=O)NC(C)(C)C)c2)c1	Nrf2 inh inconclusive (no result: ELG1 repair inh)
Cc1cccc(N(C)S(=O)(=O)c2c[nH]c3ccc([N+](=O)[O-])cc23)c1	none
CN(C)CCCNc1cc(O)c2ncccc2c1	ELG1 repair inh inconclusive, Nrf2 inh 5.2µM, A549 tox 10µM (no result: IDH1 R132H inh)
COc1ccc(C(=O)c2c(C(F)(F)F)oc3c2C(=O)c2ccccc2C3=O)cc1	ELG1 repair inh 10.3µM, A549 tox 7.31µM (no result: Nrf2 inh)
O=C(CNC(=O)c1ccc2n[nH]nc2c1)OC(C(=O)Nc1cc(C(F)(F)F)ccc1Cl)c1ccccc1 (stereo not given)	none (no result: ELG1 repair inh, Nrf2 ARE act, IDH1 R132H inh)
COc1ccc(N2CCN(Cc3nc4c(c(=O)[nH]c(=O)n4C)n3Cc3ccccc3)CC2)cc1	none (no result: ELG1 repair inh)
CC1CC(Nc2ccccc2)c2ccccc2N1C(=O)c1cccnc1 (stereo not given)	ELG1 repair inh 16µM, Nrf2 inh inconclusive
CN(Cc1ccccc1)C(=O)c1ccc(NC(=O)Cc2cccc(NC(=O)C3CCN(C(=O)C4CCCC4)CC3)c2)cc1	ELG1 repair inh 10µM
COc1ccc(CC(=O)NNC(=O)c2cnccn2)cc1	none
Cc1ccc(NC(=O)c2cccc(S(=O)(=O)N3CCN(c4ccccc4)CC3)c2)nc1	ELG1 repair inh inconclusive, Nrf2 inh 15µM
O=C(O)CCCn1c(O)c(C=C2N=c3ccccc3=N2)sc1=S	ELG1 repair inh inconclusive, Nrf2 ARE act 14µM, A549 tox inconclusive
CCOc1cc(C=O)cc(Cl)c1OCC(N)=O	none
O=[N+]([O-])c1ccc(/C=N/Nc2nc(N3CCCCCC3)nc(N3CCCCCC3)n2)o1	ELG1 repair inh 23µM, Nrf2 inh inconclusive
Cc1ccccc1Cn1nc(C)c(NC(=O)c2cc3nc(-c4ccco4)cc(C(F)(F)F)n3n2)c1C	ELG1 repair inh inconclusive, Nrf2 inh 20.6µM
C=C1C(=O)O[C@@H]2[C@H]1[C@@H](OC(=O)/C(C)=C/C)C/C(C)=C\C(=O)/C=C(\C)[C@@H]2O	ELG1 repair inh inconclusive, Nrf2 ARE act inconclusive, Nrf2 inh 21µM, A549 tox inconclusive
CCSc1ccc2cc(OC)ccc2[n+]1CC	ELG1 repair inh inconclusive, Nrf2 inh 16µM
NC(=O)c1ccc2c(=O)n3c(-c4cc(Cl)c(N)c(Cl)c4)csc3nc2c1	ELG1 repair inh 10µM, Nrf2 inh inconclusive
